39 targets from the supplement of paper PMC10849652 can be followed below.

Targets with a hit are over-represented here; the source holds about 8,800 in all. About 0.5% of all pairs of compound and target were hits.

Chain of UniProt Q53G59 (Q53G59 whole entry, looked up): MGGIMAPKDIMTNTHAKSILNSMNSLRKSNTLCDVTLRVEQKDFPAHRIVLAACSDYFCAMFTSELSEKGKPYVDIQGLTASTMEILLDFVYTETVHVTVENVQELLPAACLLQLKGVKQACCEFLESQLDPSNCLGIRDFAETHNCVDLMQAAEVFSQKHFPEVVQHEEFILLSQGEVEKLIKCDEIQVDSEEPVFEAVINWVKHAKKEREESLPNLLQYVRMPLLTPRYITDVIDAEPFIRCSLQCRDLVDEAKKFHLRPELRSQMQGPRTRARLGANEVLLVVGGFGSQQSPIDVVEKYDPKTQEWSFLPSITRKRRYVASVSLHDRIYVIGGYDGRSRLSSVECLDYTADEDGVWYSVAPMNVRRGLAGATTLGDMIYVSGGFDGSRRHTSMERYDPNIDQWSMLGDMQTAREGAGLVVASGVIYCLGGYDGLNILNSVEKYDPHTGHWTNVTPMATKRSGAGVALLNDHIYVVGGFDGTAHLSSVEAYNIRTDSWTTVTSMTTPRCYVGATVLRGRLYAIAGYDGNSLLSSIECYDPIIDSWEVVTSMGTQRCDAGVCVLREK
Chain of UniProt O00522 (O00522 whole entry, looked up): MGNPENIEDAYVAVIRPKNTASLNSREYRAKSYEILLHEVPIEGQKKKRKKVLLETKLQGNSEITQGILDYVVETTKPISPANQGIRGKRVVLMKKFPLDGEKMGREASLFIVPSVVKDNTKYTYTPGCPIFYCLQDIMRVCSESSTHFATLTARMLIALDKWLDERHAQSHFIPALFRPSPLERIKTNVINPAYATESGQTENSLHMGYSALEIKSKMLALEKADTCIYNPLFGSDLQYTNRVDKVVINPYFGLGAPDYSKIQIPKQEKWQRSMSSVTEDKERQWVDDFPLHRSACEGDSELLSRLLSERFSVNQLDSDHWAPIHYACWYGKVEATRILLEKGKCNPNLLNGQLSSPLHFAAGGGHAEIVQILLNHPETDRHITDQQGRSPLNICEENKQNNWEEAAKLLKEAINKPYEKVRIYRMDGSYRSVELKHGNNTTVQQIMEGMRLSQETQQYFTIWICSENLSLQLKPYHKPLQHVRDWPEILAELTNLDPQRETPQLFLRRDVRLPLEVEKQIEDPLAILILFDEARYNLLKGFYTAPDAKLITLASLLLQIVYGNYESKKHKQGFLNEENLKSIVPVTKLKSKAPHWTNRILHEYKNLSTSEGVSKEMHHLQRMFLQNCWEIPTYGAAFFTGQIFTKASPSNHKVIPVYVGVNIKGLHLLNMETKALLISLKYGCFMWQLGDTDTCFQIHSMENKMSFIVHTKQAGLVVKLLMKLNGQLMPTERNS
Chain of UniProt O60244 (O60244 whole entry, looked up): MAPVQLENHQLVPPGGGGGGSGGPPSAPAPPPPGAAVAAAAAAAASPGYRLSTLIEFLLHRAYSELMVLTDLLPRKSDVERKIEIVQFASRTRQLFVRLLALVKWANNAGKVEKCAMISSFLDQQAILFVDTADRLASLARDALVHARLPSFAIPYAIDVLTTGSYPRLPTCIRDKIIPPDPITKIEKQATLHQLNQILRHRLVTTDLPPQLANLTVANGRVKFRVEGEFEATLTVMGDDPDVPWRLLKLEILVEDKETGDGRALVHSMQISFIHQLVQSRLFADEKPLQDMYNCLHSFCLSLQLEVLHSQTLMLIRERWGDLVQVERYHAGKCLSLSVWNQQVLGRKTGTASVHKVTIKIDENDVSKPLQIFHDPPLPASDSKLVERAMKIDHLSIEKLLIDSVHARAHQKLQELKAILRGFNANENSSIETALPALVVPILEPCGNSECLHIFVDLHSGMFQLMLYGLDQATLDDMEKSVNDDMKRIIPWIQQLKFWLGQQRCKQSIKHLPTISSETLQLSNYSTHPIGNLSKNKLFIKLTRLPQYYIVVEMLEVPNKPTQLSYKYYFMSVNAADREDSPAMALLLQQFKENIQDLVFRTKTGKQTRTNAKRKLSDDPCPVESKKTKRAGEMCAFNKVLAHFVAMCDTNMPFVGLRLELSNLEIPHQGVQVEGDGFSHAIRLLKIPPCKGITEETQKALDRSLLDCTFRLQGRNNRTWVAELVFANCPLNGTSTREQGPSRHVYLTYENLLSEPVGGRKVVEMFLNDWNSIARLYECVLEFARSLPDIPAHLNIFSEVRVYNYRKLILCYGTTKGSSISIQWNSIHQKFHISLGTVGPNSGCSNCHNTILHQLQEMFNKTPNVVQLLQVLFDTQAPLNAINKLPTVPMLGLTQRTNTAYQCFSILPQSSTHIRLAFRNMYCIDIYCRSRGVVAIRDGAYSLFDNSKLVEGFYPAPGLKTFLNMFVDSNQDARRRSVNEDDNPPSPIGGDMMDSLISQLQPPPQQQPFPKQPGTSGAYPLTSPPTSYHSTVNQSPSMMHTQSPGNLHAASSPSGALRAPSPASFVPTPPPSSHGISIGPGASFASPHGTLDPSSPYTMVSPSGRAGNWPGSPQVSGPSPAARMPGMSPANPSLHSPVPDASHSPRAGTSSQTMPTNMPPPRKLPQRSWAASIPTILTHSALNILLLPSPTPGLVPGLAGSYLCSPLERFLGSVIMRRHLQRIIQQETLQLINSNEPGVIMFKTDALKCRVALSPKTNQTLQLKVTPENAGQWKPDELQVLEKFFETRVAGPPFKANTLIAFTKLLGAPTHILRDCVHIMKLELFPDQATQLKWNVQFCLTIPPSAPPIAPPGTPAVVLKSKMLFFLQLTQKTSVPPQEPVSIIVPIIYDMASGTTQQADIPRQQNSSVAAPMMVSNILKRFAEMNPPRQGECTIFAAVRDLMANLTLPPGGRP
Chain of UniProt Q8NF37 (Q8NF37 whole entry, looked up): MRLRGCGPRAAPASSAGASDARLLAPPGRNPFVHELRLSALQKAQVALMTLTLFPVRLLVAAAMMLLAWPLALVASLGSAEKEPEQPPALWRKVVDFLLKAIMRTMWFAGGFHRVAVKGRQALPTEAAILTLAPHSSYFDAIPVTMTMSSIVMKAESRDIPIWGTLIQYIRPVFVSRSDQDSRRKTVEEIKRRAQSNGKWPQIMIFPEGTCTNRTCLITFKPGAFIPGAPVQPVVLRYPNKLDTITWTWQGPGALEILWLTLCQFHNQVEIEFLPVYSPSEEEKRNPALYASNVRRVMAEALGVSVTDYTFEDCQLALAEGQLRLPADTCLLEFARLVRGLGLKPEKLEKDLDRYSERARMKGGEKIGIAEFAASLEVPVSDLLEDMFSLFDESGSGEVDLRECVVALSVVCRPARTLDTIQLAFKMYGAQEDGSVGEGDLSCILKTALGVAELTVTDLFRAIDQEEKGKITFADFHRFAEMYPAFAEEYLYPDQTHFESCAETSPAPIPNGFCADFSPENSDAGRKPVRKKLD
Chain of UniProt P48449 (P48449 whole entry, looked up): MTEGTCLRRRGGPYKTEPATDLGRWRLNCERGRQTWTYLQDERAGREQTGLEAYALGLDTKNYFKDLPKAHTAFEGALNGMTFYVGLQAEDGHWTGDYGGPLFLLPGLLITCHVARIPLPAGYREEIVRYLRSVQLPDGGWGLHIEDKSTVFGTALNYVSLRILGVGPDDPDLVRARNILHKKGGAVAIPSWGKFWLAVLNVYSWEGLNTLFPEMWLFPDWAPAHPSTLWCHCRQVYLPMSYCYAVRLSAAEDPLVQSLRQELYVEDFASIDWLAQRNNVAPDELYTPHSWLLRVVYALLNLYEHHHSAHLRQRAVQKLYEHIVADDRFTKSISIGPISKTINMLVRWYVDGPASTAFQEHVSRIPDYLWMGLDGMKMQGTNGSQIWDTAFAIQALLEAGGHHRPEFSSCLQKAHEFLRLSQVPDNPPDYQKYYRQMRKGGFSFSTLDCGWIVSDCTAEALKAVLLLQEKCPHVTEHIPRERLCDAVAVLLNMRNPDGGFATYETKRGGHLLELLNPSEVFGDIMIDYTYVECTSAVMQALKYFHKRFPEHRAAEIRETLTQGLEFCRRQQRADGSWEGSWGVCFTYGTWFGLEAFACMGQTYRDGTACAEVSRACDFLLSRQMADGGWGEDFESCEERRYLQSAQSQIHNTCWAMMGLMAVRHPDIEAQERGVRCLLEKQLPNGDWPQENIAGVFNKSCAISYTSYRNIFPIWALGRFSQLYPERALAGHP
Chain of UniProt P11279 (P11279 whole entry, looked up): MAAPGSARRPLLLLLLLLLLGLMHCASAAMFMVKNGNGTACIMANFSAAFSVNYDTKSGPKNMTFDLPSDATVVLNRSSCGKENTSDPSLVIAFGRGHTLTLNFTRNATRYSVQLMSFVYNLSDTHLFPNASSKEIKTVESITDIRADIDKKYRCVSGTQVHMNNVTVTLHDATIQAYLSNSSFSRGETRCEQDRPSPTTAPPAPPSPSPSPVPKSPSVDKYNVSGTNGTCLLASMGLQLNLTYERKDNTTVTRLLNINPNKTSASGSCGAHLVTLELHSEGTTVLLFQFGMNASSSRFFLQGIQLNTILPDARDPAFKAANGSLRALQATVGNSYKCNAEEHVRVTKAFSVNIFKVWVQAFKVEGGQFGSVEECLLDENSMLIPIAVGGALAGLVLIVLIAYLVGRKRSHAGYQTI
Chain of UniProt Q8N5J2 (Q8N5J2 whole entry, looked up): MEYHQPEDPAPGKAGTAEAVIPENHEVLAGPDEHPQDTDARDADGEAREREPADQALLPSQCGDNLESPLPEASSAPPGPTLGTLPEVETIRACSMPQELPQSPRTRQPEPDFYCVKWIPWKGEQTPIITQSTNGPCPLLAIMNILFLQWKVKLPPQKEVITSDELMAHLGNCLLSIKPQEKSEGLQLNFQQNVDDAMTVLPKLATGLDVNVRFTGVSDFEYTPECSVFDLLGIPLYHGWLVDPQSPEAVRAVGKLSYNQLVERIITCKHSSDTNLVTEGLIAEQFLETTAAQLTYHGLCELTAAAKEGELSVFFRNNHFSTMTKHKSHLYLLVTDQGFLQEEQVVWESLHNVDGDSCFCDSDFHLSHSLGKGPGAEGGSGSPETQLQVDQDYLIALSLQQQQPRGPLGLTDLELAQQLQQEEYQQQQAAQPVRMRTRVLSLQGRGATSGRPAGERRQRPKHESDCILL
Chain of UniProt Q9BTT4 (Q9BTT4 whole entry, looked up): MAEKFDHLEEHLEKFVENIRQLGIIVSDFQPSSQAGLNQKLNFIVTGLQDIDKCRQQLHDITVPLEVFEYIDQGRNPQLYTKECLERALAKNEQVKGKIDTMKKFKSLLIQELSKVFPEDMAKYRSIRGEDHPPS

Compound in one experiment: CN1CCN(CCOc2cc(OC3CCOCC3)c3c(Nc4c(Cl)ccc5c4OCO5)ncnc3c2)CC1 [saracatinib]
Briefly: log2 fold change, soluble protein after heating vs DMSO (PISA); higher = thermal stabilisation; K562 lysate, 10 uM; active = over 0.2 and 3.5 SD of the protein, either way, in both replicates (recomputed). In outline: (§1)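 A 30 min treatment with 10 μM compound was applied to crude K562 extract at 1 mg/mL protein in PBS pH 7.4 with 1 mM MgCl2. Heating for 3 min spanned 48°C-58°C, after which aliquots were pooled, adjusted to 0.5% NP-40 at 4°C and spun at 21,000xg for 90 min. TMTpro 16plex LC-MS/MS of the supernatant, with channel sums equalised, gave values recorded as log-two fold change in thermal stability against solvent controls, from duplicates.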
Turning to MCMBP isoform 2 (UniProt Q9BTE3), the log2 fold change is -0.036 (inactive). As for MAP4K5 (UniProt Q9Y4K4), the log2 fold change is 0.01 (inactive). Consider MACO1 (UniProt Q8N5G2), for which the log2 fold change is 0.064 (inactive). Take KLHL12 isoform 2 (UniProt Q53G59): the log2 fold change was 0.064 (inactive). Same read-out and setting: next, LSS (UniProt P48449): -0.043 (inactive); KIF4B (UniProt Q2VIQ3): -0.002 (inactive). Still for that read-out and setting: next, MRPL27 (UniProt Q9P0M9): 0.009 (inactive); MED25 isoform 3 (UniProt Q71SY5): 0.032 (inactive); MAP7D3 (UniProt Q8IWC1): -0.019 (inactive). Consider MITD1 (UniProt Q8WV92), for which the log2 fold change was 0.024 (inactive). On the same count and under the same terms, in the case of MED14 (UniProt O60244) it was -0.001 (inactive); in that of LIMK2 isoform 3 (UniProt P53671), -0.017 (inactive); in that of LAMP1 (UniProt P11279), 0.018 (inactive). The same measure, in the same setting: next, MAPK3 (UniProt P27361): 0 (inactive); MRPL35 (UniProt Q9NZE8): 0.04 (inactive). As to MAN2B2 (UniProt Q9Y2E5), the log2 fold change is -0.053 (inactive). The same measure, in the same setting: next, MAST2 (UniProt Q6P0Q8): 0.056 (inactive); MGST3 (UniProt O14880): -0.017 (inactive). Turning to MAPK14 (UniProt Q16539), the log2 fold change is 0.226 (inactive). As to LRRC7 (UniProt Q96NW7), the log2 fold change was -0.044 (inactive). In the case of MIF4GD isoform 3 (UniProt A9UHW6), the log2 fold change was 0.02 (inactive). Same read-out and setting: in the case of MME (UniProt P08473) it was -0.114 (inactive). Same read-out and setting: in the case of MAP4K2 (UniProt Q12851) it was 0.005 (inactive). On the same count and under the same terms, in the case of LIMK1 (UniProt P53667) it was -0.022 (inactive). As for MCUB (UniProt Q9NWR8), the log2 fold change is -0.096 (inactive).

On to METTL21A (UniProt Q8WXB1), for which the log2 fold change is 0.263 (active).

For the target MINDY1 isoform 3 (UniProt Q8N5J2), the log2 fold change was 0.076 (inactive).

As for MAP4 isoform 5 (UniProt P27816), the log2 fold change was 0.041 (inactive). Still for that read-out and setting: in the case of MAPKAPK3 (UniProt Q16644) it was 0.003 (inactive); in that of LPCAT1 (UniProt Q8NF37), 0.079 (inactive); in that of MANEA (UniProt Q5SRI9), -0.059 (inactive). Still for that read-out and setting: in the case of MRPL30 isoform 2 (UniProt Q8TCC3) it was 0.01 (inactive); in that of KRIT1 (UniProt O00522), -0.103 (inactive); in that of LTN1 isoform 3 (UniProt O94822), 0.04 (inactive).

With MAPK8 isoform 3 (UniProt P45983), the log2 fold change is 0.027 (inactive). Regarding MED10 (UniProt Q9BTT4), the log2 fold change is 0.077 (inactive). On to MAP3K4 (UniProt Q9Y6R4), for which the log2 fold change is 0.005 (inactive). Same read-out and setting: in the case of MAP4K4 isoform 6 (UniProt O95819) it was 0.006 (inactive).

Compound in another experiment: CN1CCN(c2nc(C3=C(c4c[nH]c5ccccc45)C(=O)NC3=O)c3ccccc3n2)CC1 [sotrastaurin]
The description is as above. In outline: as §1
Turning to MCMBP isoform 2 (UniProt Q9BTE3), the log2 fold change was -0.015 (inactive). Regarding MACO1 (UniProt Q8N5G2), the log2 fold change is -0.01 (inactive). Still for that read-out and setting: next, LEPROT (UniProt O15243): -0.009 (inactive); KLHL12 isoform 2 (UniProt Q53G59): -0.045 (inactive); LSS (UniProt P48449): 0 (inactive). In the case of KIF4B (UniProt Q2VIQ3), the log2 fold change is -0.01 (inactive). Still for that read-out and setting: in the case of MRPL27 (UniProt Q9P0M9) it was 0.05 (inactive); in that of MED25 isoform 3 (UniProt Q71SY5), 0.083 (inactive); in that of MAP7D3 (UniProt Q8IWC1), -0.024 (inactive). In the case of MITD1 (UniProt Q8WV92), the log2 fold change is 0.039 (inactive). Still for that read-out and setting: in the case of MED14 (UniProt O60244) it was 0.008 (inactive); in that of LIMK2 isoform 3 (UniProt P53671), -0.05 (inactive); in that of LAMP1 (UniProt P11279), 0.022 (inactive).

Regarding MAPK3 (UniProt P27361), the log2 fold change is -0.017 (inactive). Still for that read-out and setting: in the case of MRPL35 (UniProt Q9NZE8) it was -0.019 (inactive); in that of MAN2B2 (UniProt Q9Y2E5), -0.024 (inactive). On the same count and under the same terms, next, MAST2 (UniProt Q6P0Q8): -0.024 (inactive); MGST3 (UniProt O14880): -0.015 (inactive); MAPK14 (UniProt Q16539): -0.058 (inactive). LRRC7 (UniProt Q96NW7): the log2 fold change is -0.012 (inactive). Same read-out and setting: in the case of MIF4GD isoform 3 (UniProt A9UHW6) it was 0.017 (inactive); in that of MME (UniProt P08473), 0.016 (inactive). Same read-out and setting: next, MAP4K2 (UniProt Q12851): 0.053 (inactive); LIMK1 (UniProt P53667): -0.15 (inactive); MCUB (UniProt Q9NWR8): -0.008 (inactive). The same measure, in the same setting: in the case of METTL21A (UniProt Q8WXB1) it was 0.04 (inactive); in that of MINDY1 isoform 3 (UniProt Q8N5J2), 0.074 (inactive).

For the target MAP4 isoform 5 (UniProt P27816), the log2 fold change is -0.04 (inactive). On to MAPKAPK3 (UniProt Q16644), for which the log2 fold change is -0.014 (inactive).

In the case of LPCAT1 (UniProt Q8NF37), the log2 fold change was 0.032 (inactive).

For MANEA (UniProt Q5SRI9), the log2 fold change is -0.019 (inactive). On the same count and under the same terms, next, MRPL30 isoform 2 (UniProt Q8TCC3): 0.016 (inactive). Still for that read-out and setting: next, KRIT1 (UniProt O00522): 0.049 (inactive). On the same count and under the same terms, next, LTN1 isoform 3 (UniProt O94822): 0.03 (inactive); MAPK8 isoform 3 (UniProt P45983): 0.01 (inactive). Turning to MED10 (UniProt Q9BTT4), the log2 fold change is -0.015 (inactive). The same measure, in the same setting: next, MAP3K4 (UniProt Q9Y6R4): -0.014 (inactive).
